Screens: PubChem, The Scripps Research Institute Molecular Screening Center
Most compounds without a hit are left out; they make up all but 4.1% or so of the library.
DAX1 inh-1 = DAX1 (NR0B1) inhibition, primary screen; AID 652010; 370,000 tested, 1.1% active; HEK293T StAR-luciferase reporter, SF-1/DAX-1 repression relief; inhibition, % at 6.8 µM;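 active = inhibition above the mean over all tested compounds plus 3 SD, cut at about 3.6% in these data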;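 note: 0% = DAX-1 cells with DMSO and 100% = cells lacking DAX-1 with DMSO; higher inhibition means more luminescence from relief of DAX-1 repression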
DAX1 inh-2 = NR0B1 (DAX1) inhibition; inhibition, % at 6.75 µM; 340,000 tested, 0.99% active; P51843; AID 504766; HEK293 Gal4-DAX1 luciferase reporter, luminescence;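 active = inhibition above the mean over all tested compounds plus 3 SD, cut at about 4.2% in these data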;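 note: 0% = DAX1-transfected cells with DMSO and 100% = empty-vector control cells with DMSO; inhibition shows as a rise in luminescence from relieved DAX1 repression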
ssDAF-12 act = activates DAF-12 receptor from parasite S. stercoralis; HEK293 ssDAF-12/GRIP1 lit1-tk-luc reporter, luminescence; % of 3 µM dafachronic acid response; activation, % at 6.8 µM; 370,000 tested, 1% active;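 active = activation above the mean over all tested compounds plus 3 SD, cut at about 0.9% in these data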;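 note: 0% = DMSO-only wells and 100% = 3 µM delta7-dafachronic acid wells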
hgDAF-12 ag = activates the H. glycines DAF-12 receptor ligand-binding domain | activation, % at 6.8 µM | 370,000 tested, 1.8% active | HEK293 GAL4-hgDAF12 UAS-luciferase reporter, agonist luminescence; normalized to butyrate control;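 active = activation above a cutoff set at the mean of all screened compounds plus 3 SD, cut at about 10% in these data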;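 note: 0% = DMSO wells and 100% = sodium butyrate wells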
hcDAF-12 act = activators of H. contortus DAF-12 nuclear receptor. activation, % at 6.8 µM. 370,000 tested, 1.4% active. HEK293 hcDAF-12 lit1-tk-luc reporter, luminescence; 0% DMSO, 100% Δ7-dafachronic acid;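 active = activation above the mean of all tested compounds plus 3 SD, cut at about 5.5% in these data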;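 note: 100% = response to 3 µM Δ7-dafachronic acid high control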
DAX1 inh confirm = NR0B1 (human) inhibition, confirmation. HEK293T StAR-promoter luciferase reporter, SF-1/DAX-1 repression. inhibition, % at 6.8 µM. shares compounds with DAX1 inh-1. 2,400 tested, 87% active. AID 652134;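 active = inhibition above the average of every tested compound plus 3 SD, cut at about 3.8% in these data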;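 note: 0% = DAX-1 cells with DMSO and 100% = no DAX-1 control cells with DMSO; active compounds raise luminescence by relieving repression of the StAR reporter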
Target sequence (P51843 whole entry, looked up): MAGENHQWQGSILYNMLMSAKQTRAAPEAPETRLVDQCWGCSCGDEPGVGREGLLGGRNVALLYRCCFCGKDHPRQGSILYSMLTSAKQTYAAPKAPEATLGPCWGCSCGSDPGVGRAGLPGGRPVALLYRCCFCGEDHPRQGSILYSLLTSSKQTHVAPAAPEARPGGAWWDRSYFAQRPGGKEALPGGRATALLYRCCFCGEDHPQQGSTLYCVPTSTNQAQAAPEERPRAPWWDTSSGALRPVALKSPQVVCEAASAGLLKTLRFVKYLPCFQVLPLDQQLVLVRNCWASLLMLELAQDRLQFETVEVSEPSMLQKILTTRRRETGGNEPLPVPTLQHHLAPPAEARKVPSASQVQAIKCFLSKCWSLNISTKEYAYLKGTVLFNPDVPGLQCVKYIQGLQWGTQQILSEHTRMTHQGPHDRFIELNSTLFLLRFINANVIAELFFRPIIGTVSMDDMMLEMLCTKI
SF1 AF2mut Luc = counter-screen for DAX1 inhibitors: nonselective inhibitors with SF-1 AF2 mutant. shares compounds with DAX1 inh-1. HEK293 StAR-luciferase, luminescence. inhibition, % at 6.8 µM. 2,400 tested, 78% active. AID 652136;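 active = inhibition above the mean of all tested compounds plus 3 SD, cut at about 3% in these data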;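 note: 0% = DAX-1 transfected cells with DMSO and 100% = cells without DAX-1 with DMSO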
LXR ag = counter-screen for hcDAF-12 agonists: agonists of human LXR-beta | shares compounds with hcDAF-12 act | HEK293 Gal4-LXR tk-luc reporter, luminescence, 24 h; normalized: DMSO 0%, positive control 100% | activation, % at 6.8 µM | 3,400 tested, under 10 active;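 active = mean percent activation of the reporter above a cutoff set as the average over tested compounds plus their standard deviation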
hcDAF12 conf = confirmation of H. contortus DAF-12 agonists | shares compounds with hcDAF-12 act | HEK293 hcDAF-12 lit1-tk-luc reporter, luminescence; % of Δ7-dafachronic acid response | 3,400 tested, 61% active | AID 743032 | activation, % at 6.8 µM;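 active = mean activation across triplicate tests above the threshold derived from the earlier primary screen, cut at about 5.5% in these data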;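 note: 0% = DMSO only wells and 100% = 3 µM Δ7-dafachronic acid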
hgDAF12 conf = confirmation of H. glycines DAF-12 agonists; shares compounds with hgDAF-12 ag; HEK293 GAL4-hgDAF12 luciferase reporter, agonist mode; percent of butyrate response; activation, % at 6.8 µM; 3,300 tested, 80% active; AID 743050;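 active = mean activation over triplicate wells above the hit cutoff derived from the earlier primary screen, cut at about 11% in these data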;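 note: 0% = DMSO low control and 100% = 2 mM sodium butyrate high control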
LXRb DAF12 ctr = activates human LXR-beta, counter-screen for DAF-12 agonists; activation, % at 6.8 µM; shares compounds with hgDAF-12 ag; 3,300 tested, under 10 active; HEK293 Gal4-LXR luciferase reporter, 24 h;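 active = mean activation of the triplicate above a set limit carried over from the primary screen, none filed active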
* = called active by the depositor; / = not tested or not shown.

SMILES	DAX1 inh-1	DAX1 inh-2	ssDAF-12 act	hgDAF-12 ag	hcDAF-12 act	DAX1 inh confirm	SF1 AF2mut Luc	LXR ag	hcDAF12 conf	hgDAF12 conf	LXRb DAF12 ctr
Cc1ccc(-n2c(Cc3cccs3)nnc2SCc2ccc(C#N)cc2)cc1	0	/	-1	1	-2	/	/	/	/	/	/
COC(=O)c1cc2c(c3c4cc(F)ccc4n(S(=O)(=O)c4cccc(C)c4)c13)C(=O)N(C)C2	-1	/	-1	0	2	/	/	/	/	/	/
Nc1cc[n+](CC(=O)c2ccccc2)cc1	-1	1	-1	-2	-3	/	/	/	/	/	/
Clc1ccc2oc(-c3ccccc3)nc2c1	1	0	0	4	1	/	/	/	/	/	/
COc1ccc(NC(=O)c2noc3c2CCCCC3)cc1	4.5*	3	0	20*	5.7*	12*	5.5*	/	/	18*	1
COc1ccc(NC(=O)N2CCc3ccccc32)cc1	5.1*	-1	1.0*	16*	9.1*	15*	5.8*	1	7.4*	18*	1
N#C/C(=N\Nc1ccc(F)cc1)C(=N)N1CCCCCC1	7.0*	4.4*	0	14*	9.2*	15*	4.0*	1	7.3*	18*	1
CN(/N=C/c1cccnc1)c1cnc2ccccc2n1	7.3*	2	4.2*	20*	12*	11*	5.8*	1	10*	17*	1
CCC1CCC/C1=N\NC(=O)c1ccoc1C (stereo unspecified)	11*	1	0	17*	4	0	0	/	/	5	0
Nc1nc(=O)n(C2CC(O)C(CO)O2)cc1F (stereo unspecified)	-4	-4	-1	-8	-1	/	/	/	/	/	/
Cc1cccc(C)c1OCc1cc(C(=O)N2CCN(c3ccc(F)cc3)CC2)no1	5.9*	2	0	14*	5	4.5*	3.6*	/	/	15*	1
O=C(N1CCc2ccccc2C1)n1cc(C(O)(c2ccccc2)c2ccccc2)nn1	/	/	-2	-10	-5	/	/	/	/	/	/
Cc1ccccc1NS(=O)(=O)c1nnc(NC(=O)c2ccc(Br)cc2)s1	0	1	-1	0	0	/	/	/	/	/	/
COc1ccc(N2C(=O)c3ccccc3NC2(C)C)cc1	7.6*	0	-1	28*	3	3	1	/	/	9	0
CC(C)c1cc(C(=O)Nc2cccc(Cl)c2)no1	4.6*	1	1	19*	7.8*	16*	9.3*	2	5.8*	19*	1
O=C(CCC(=O)N1CCOCC1)Nc1ccc(Cl)c(Cl)c1	0	1	-1	2	2	/	/	/	/	/	/
O=C(Nc1nc2c(s1)COc1ccccc1-2)c1cccs1	12*	4.8*	-2	15*	0	8.8*	9.4*	/	/	7	0
CC(C)Cc1ccc(/C=C/C(=O)N2CCOCC2)cc1	6.0*	3	1.4*	16*	4	9.5*	5.2*	/	/	12*	1
Cc1ccc(-n2c(SCC(=O)Nc3ccccc3-c3ccccc3)nnc2-c2ccccn2)cc1	-1	/	-2	-2	-3	/	/	/	/	/	/
CC(=O)N1CCc2[nH]c3ccccc3c2C1	0	1	-1	-2	0	/	/	/	/	/	/
